# Screens from PubChem BioAssay.
# LMP1 NFkB inh = Epstein-Barr LMP1 NF-kappaB reporter inhibition; hit rate 0.69% among 350,000; inhibition, % at 12.5 µM; AID 504558; LMP1-induced NF-kappaB luciferase reporter cells, luminescence; in the data active means inhibition above about 41%;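 further: 0% = neutral control wells and 100% = reference inhibitor control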
# TRPM1 prom inh = reduces MITF-dependent TRPM1 promoter luciferase signal | hit rate 0.83% among 330,000 | inhibition, % at 12.5 µM | SK-MEL-5 TRPM1 promoter luciferase, 24 h | AID 488899;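 active means mean inhibition across replicates of 60% or more, whatever share of single replicates reaches that level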
# Peg3 prom inh-1 = Peg3 promoter activity inhibition; HeLa PEG-Prom luciferase reporter, luminescence, overnight; inhibition, % at 20 µM; hit rate 1.7% among 360,000;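 active means inhibition of at least 50% at 20 µM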
# HIF-2a inh = HIF-2a inhibition. inhibition, % at 18.8 µM. hit rate 0.72% among 360,000. AID 624352. 786-0 RCC cells HIF-2a reporter, luciferase luminescence, overnight;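 active means inhibition of the luminescence signal of 40% or more relative to plate controls, in a single-dose primary screen at 18.75 µM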
# KKLEB cytotox = reduces viability of KKLEB cystic fibrosis airway cells; activity change (cytotoxicity), % at 5 µM; AID 602141; KKLEB CF airway cells viability, ATPlite luminescence, overnight; hits give low values; cells stimulated with P. aeruginosa culture filtrate; hit rate 0.36% among 360,000;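 active means corrected activity change at or below -50% at 5 µM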
# CF NFkB block = cystic fibrosis NF-kB activation inhibition | KKLEB NF-kB-GFP reporter, PAF-induced, GFP fluorescence overnight | inhibition, % at 5 µM | hit rate 0.86% among 360,000 | AID 588850;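 active means at least 50% inhibition at 5 µM, scaled per plate between neutral and stimulator controls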;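 further: PAF is a Pseudomonas aeruginosa culture filtrate used as stimulus; plate controls were PAF-stimulated DMSO wells for no effect and unstimulated DMSO wells for full effect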
# Peg3 prom inh-2 = confirmation of Peg3 promoter inhibitors; shares compounds with Peg3 prom inh-1; HeLa PEG-Prom luciferase reporter, luminescence, overnight; inhibition, % at 20 µM; hit rate 84% among 1,300;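 active means at 20 µM dose, 40% or more inhibition averaged across four replicates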
# * marks the source's active call; other numbers are inactive results; / = not tested or not shown. Sampled rows, rich in hits. Any-hit rate of the full collection: about 3%.
SMILES,LMP1 NFkB inh,TRPM1 prom inh,Peg3 prom inh-1,HIF-2a inh,KKLEB cytotox,CF NFkB block,Peg3 prom inh-2
Cc1ccc(S(=O)(=O)c2ccc(C)cc2)cc1,-14,-9,3,-7,2,8,/
Cc1nc2ccc(N)cc2s1,-4,-10,-12,-17,-1,-16,/
COc1ccc(CCNC(=O)c2cc3c(=O)n4ccccc4nc3n(C3CCCCC3)c2=N)cc1,-11,-7,88*,7,-29,22,54*
COc1cccc(N2CCN(CC(=O)Nc3ccccc3C(=O)NCc3ccccc3)CC2)c1,-3,4,57*,25,-12,-6,51*
COc1ccc(-n2cc(-c3ccccc3)c3c(N4CCOCC4)ncnc32)cc1,20,9,61*,22,-100*,94*,68*
OCc1ccccc1SSc1ccccc1CO,/,/,16,29,10,-29,/
O=C1C(Nc2cccc(O)c2)=C(N2CCCCC2)C(=O)c2ccccc21,3,5,-31,39,-11,32,/
CCOC(=O)C(=O)Cc1nc(OCc2ccccc2)cc(OCc2ccccc2)n1,-4,10,25,13,-9,20,/
CCC(C)(C)c1ccc(Oc2ccc(N)cc2)cc1,51*,98*,72*,88*,4,-28,91*
COc1ccc(N2C3=C(CC4=C2CCCC4=O)C(=O)CCC3)cc1,1,-2,1,20,10,-9,/
O=C(Nc1ccc(CN2CCCCC2)cc1)Nc1ccc(Br)cc1Cl,-19,-35,67*,5,-31,22,96*
COc1ccc(-c2cc(C(F)(F)F)nc(N3CCN(Cc4ccccc4)CC3)n2)cc1OC,17,6,5,16,-8,4,/
CN1CCN(/N=C/c2ccc(N(C)c3ccccc3)cc2)CC1,4,1,-33,7,0,-24,/
O=C(COc1ccc2c(c1)CCC2)Nc1ccccn1,-8,51,75*,60*,-34,16,67*
O=C(N/N=C/c1ccccc1C(=O)O)c1cccc(S(=O)(=O)N2CCOCC2)c1,-3,4,-18,11,29,-32,/
CC(=O)c1ccc(-c2cnc3c(NC=O)cc(-c4ccc(N5CCN(C)CC5)cc4)cn23)cc1,/,/,-101,-73,-18,-8,/
CCN(C(=O)CSc1nc2n[nH]c(C)c2c(=N)n1-c1ccc(Cl)c(C)c1)c1cccc(C)c1,5,19,72*,18,6,27,49*
CC1(C)CC(=O)C=C(c2ccc(COC(=O)c3ccc(-c4ccccc4)cc3)cc2)C1=O,-3,/,-22,-24,-10,-7,/
CCOC(=O)C1CCN(C(=O)c2ccccc2)c2scc(-c3ccccc3)c2C1=O (configuration not stated),2,/,3,-10,6,-7,/
Fc1ccc(-c2nn(-c3ccccc3)cc2CNCc2ccccc2)cc1,-9,-3,62*,5,-10,0,17
Cc1ccc(C(=O)N(CC(=O)NC2CCCC2)c2ccccc2F)s1,-4,/,10,9,18,-29,/
O=C1C2CC=CCC2C(=O)N1Cc1ccccc1 (configuration not stated),-3,-4,5,14,0,2,/
Cc1ccccc1NC(=O)Nc1nc(C(N)Cc2ccccc2)cs1 (configuration not stated),/,/,73*,-8,-11,8,42*
CCN(Cc1ccccc1)S(=O)(=O)c1ccc(C(=O)N(CCCN(C)C)c2nc3cc4c(cc3s2)OCO4)cc1,-2,93*,87*,3,0,-11,99*
CN(C)CCNC(=O)c1ccc2nc([C@@H]3O[C@H](CO)[C@H](O)[C@H](O)[C@H]3O)[nH]c2c1,/,/,-14,1,0,-12,/
SMILES,LMP1 NFkB inh,TRPM1 prom inh,Peg3 prom inh-1,HIF-2a inh,KKLEB cytotox,CF NFkB block,Peg3 prom inh-2
c1cc2c3c(cccc3c1)NC1(CCC3(CC1)Nc1cccc4cccc(c14)N3)N2,0,-18,76*,-15,0,-28,75*
CC[C@H](C)[C@H]1O[C@]2(CC[C@@H]1C)C[C@@H]1C[C@@H](CC=C(C)[C@@H](O[C@H]3C[C@H](OC)[C@@H](O[C@H]4C[C@H](OC)[C@@H](O)[C@H](C)O4)[C@H](C)O3)[C@@H](C)C=CC=C3CO[C@@H]4[C@H](O)C(C)=C[C@@H](C(=O)O1)[C@]34O)O2,1,58,84*,53*,-51*,56*,38
COc1ccccc1CNC(=O)c1c(N)n(CCCN2CCOCC2)c2nc3ccccc3nc12,-12,-10,60*,-51,-2,-6,85*
CC(=O)Nc1cccc(-c2ccnc3c2CC(C)(C(=O)Nc2cccc(OC(F)(F)F)c2)O3)c1 (configuration not stated),/,/,63*,28,-13,14,61*
COc1cccc(C(c2nnnn2C2CCCC2)N2CCN(C/C=C/c3ccccc3)CC2)c1OC (configuration not stated),/,/,20,-41,-10,-4,/
O=C(c1ccccc1)N(C(=O)c1ccccc1)c1ncnc2c1C(c1ccccc1)c1c(ccc3ccccc13)O2 (configuration not stated),-16,8,78*,21,-4,56*,77*
COC(=O)c1c(-c2ccccc2)oc2c1C(OCCO)CCC2 (configuration not stated),/,/,/,4,/,/,/
O=C(Nc1c(F)c(F)c(F)c(F)c1F)c1ccc(Br)o1,0,/,0,12,6,-15,/
O=C(Nc1nc2cc3c(cc2s1)OCO3)C1=COCCO1,73*,83*,62*,55*,-28,8,64*
COc1ccc(CCNC(=O)C(=O)NCC2CCCN2S(=O)(=O)c2ccccc2)cc1OC (configuration not stated),7,-2,56*,19,8,-7,58*
CN(C)CCNC(=O)c1cccc(-c2cnc3c(NC=O)cc(/C=C/c4ccccc4)cn23)c1,/,/,97*,-44,-1,-11,/
COc1cc(SC)ccc1C(=O)Nc1ncc(C)s1,74*,65*,77*,49*,-53*,-10,61*
O=C(Nc1nnc([C@@H]2C[C@H](O)[C@@H](CO)O2)s1)c1c(F)cccc1F,/,/,5,7,-18,-18,/
Cc1cccc(NC(=O)CSc2nc3ccccc3c3nc(CCc4c(C)n[nH]c4C)nn23)c1,22,-4,57*,-7,-42,31,58*
O=C1[C@H](Cc2ccccc2)NCCCC[C@@H](c2ccc(Cl)cc2)N1Cc1ccc(Cl)cc1,11,-6,76*,9,7,15,22
O=C(COc1ccc2c(-c3ccccc3)cc(=O)oc2c1)N1C[C@H]2C[C@@H](C1)c1cccc(=O)n1C2,/,/,15,4,0,-9,/
Cc1cc(C)nc(Nc2ccccc2Br)n1,-13,-5,-7,5,-2,7,/
COc1cc(NC(=O)Nc2nc(C(N)CCc3ccccc3)cs2)cc(OC)c1OC (configuration not stated),/,/,74*,-22,6,-22,83*
CCOC(=O)C1C(=O)NC(C(=O)OCC)(C(=O)OCC)C1CC (configuration not stated),-3,8,-1,7,0,2,/
